Experimental data published in PubChem BioAssay AID1159580 (chemical genetic matrix, 2015).
Among all 5,500 compounds or so, about 2,000 (36%) were called active. Inconclusive results (about 18%) are left out. No stated cut-off is given here; in the data, active means normalized growth mostly below about 0.91 (no sharp cut-off); inconclusive means no clear call, values can overlap the other calls; inactive means mostly above about 0.92. This is one part of the list.

Test: chemical genetic growth profiling, strain panel (AID 1159580);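 further: tested at 20 µM; growth read once vehicle control cultures reached saturation at 30 °C; 1 = growth at the plate median or of vehicle wells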
Details: S. cerevisiae deletion strains, growth OD
[1] = locus YAL013W, strain DEP1, stronger effect = lower value
[2] = locus YDR150W, strain NUM1, stronger effect = lower value
[3] = locus YGR078C, strain PAC10, stronger effect = lower value
[4] = locus YJR075W, strain HOC1, stronger effect = lower value
[5] = locus YNL153C, strain GIM3, stronger effect = lower value
[6] = locus YPL241C, strain CIN2, stronger effect = lower value

Measured: normalized growth

N#Cc1cc2nc(O)c(O)nc2cc1[N+](=O)[O-]
inactive: [1] 0.985 | locus YAL040C, strain CLN3, stronger effect = lower value 0.989 | locus YCL061C, strain MRC1 (second series), stronger effect = lower value 0.998 | [2] 0.993 | locus YDR363W, strain ESC2, stronger effect = lower value 1.01 | locus YER002W, strain NOP16, stronger effect = lower value 1.01 | [3] 0.979 | locus YGR229C, strain SMI1, stronger effect = lower value 1.02 | [4] 1 | locus YMR307W, strain GAS1, stronger effect = lower value 0.991 | [5] 0.984 | locus YNL175C, strain NOP13, stronger effect = lower value 0.995 | locus YNL197C, strain WHI3, stronger effect = lower value 0.997 | locus YNL224C, strain SQS1, stronger effect = lower value 0.979 | locus YOR083W, strain WHI5 (second series), stronger effect = lower value 0.994 | [6] 1

N#Cc1csc([N+](=O)[O-])c1
active: locus YBR229C, strain ROT2, stronger effect = lower value 0.908 | locus YDL101C, strain DUN1, stronger effect = lower value 0.817 | locus YDL134C, strain PPH21, stronger effect = lower value 0.892 | locus YEL061C, strain CIN8, stronger effect = lower value 0.797 | [3] 0.86 | locus YHR030C, strain SLT2, stronger effect = lower value 0.363 | [4] 0.86 | locus YKL190W, strain CNB1, stronger effect = lower value 0.923 | locus YLR039C, strain RIC1, stronger effect = lower value 0.687 | locus YLR085C, strain ARP6, stronger effect = lower value 0.456 | locus YLR262C, strain YPT6, stronger effect = lower value 0.795 | locus YML094W, strain GIM5, stronger effect = lower value 0.809 | locus YMR219W, strain ESC1, stronger effect = lower value 0.941 | [5] 0.901 | locus YNL298W, strain CLA4 (second series), stronger effect = lower value 0.823 | locus YNR030W, strain Alg12, stronger effect = lower value 0.834 | locus YOL006C, strain TOP1, stronger effect = lower value 0.369 | [6] 0.744 | locus YPR135W, strain CTF4, stronger effect = lower value 0.46
inactive: [1] 0.944 | locus YCL061C, strain MRC1, stronger effect = lower value 0.937 | [2] 0.885 | locus YHR087W, strain rtc3, stronger effect = lower value 0.917 | locus YJR043C, strain POL32, stronger effect = lower value 0.929 | locus YLR058C, strain SHM2 (second series), stronger effect = lower value 0.951 | locus YNL128W, strain TEP1, stronger effect = lower value 0.942 | locus YNL322C, strain KRE1, stronger effect = lower value 1.01 | locus YPL055C, strain LGE1, stronger effect = lower value 0.872
